Test [1] is described as follows: Wnt pathway potentiators raising nuclear beta-catenin – imaging, WNT3A-conditioned medium, mouse C2C12, NPC library, primary screen (AID 1117326). Note: reference of the scale not given here. Conditions: stronger effect = higher value.
Test [2] in a line: stimulators of insulin release from INS-1E, primary screen, cell-based, 5 mM glucose, NPC library (AID 1117329;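 active = compound raises insulin release from rat beta cells at 5 mM glucose, no numeric limit stated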; note: reference of the scale not given here). Particulars: rat INS-1E insulin secretion, at 10 µM, stronger effect = higher value.
The nature of test [3]: growth inhibition of GSK3B-pretreated HCT116 cells – cell-based, CellTiter-Glo, 0.2 to 20 µM (AID 1117336;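 active = compounds lowering colon cancer cell viability after pretreatment blocking the GSK3B kinase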). Conditions: HCT116 viability after GSK3B inhibitor, at 20 µM, stronger effect = higher value. For orientation: Cellular ATP, detected with luciferase, serves as a proxy for viable cell number.
Test [4] can be described thus: inhibition of endothelial tube formation, primary screen, imaging, VEGF stimulated, CD31 staining, tube area, NPC library (AID 1117340;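 active = compound that reduces growth-factor-driven endothelial tube area in a mixed cell culture, no cutoff stated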). Conditions: VEGF-stimulated ADSC/ECFC co-culture, at 10 µM, stronger effect = higher value.
Test [5] in a line: GLP1 release stimulators, primary, NCI-H716, NPC library (AID 1117341;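 active = compound raises GLP1 secretion from the human gut endocrine cells, with no numeric limit stated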; note: reference of the scale not given here). Conditions: NCI-H716 cells, at 10 µM, stronger effect = higher value.
Test [6] in a line: HCT116 colon cancer cell growth inhibition, primary screen, CellTiter-Glo luminescence, NPC library (AID 1117342;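 active = compounds that lower survival of HCT116 colon cancer cells in the luminescence readout, no numeric limit stated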). Particulars: at 20 µM (top of the series).
Test [7] can be described thus: reduced SW480 viability measured with CellTiter-Glo, NPC library, primary (AID 1117343;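 active = compounds that lower viability of the colon cancer cells in the luminescence readout, with no numeric limit stated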). Conditions: CellTiter-Glo luminescence; at 20 µM (top of the series).
Test [8] is described as follows: NPC library primary testing for decreased DLD-1 cell viability via CellTiter-Glo (AID 1117346;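 active = compounds that lower survival of DLD-1 colon cancer cells in the luminescence readout, no cutoff given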). Conditions: DLD-1 viability, CellTiter-Glo luminescence; at 20 µM (top of the series).

Active and inactive are the calls of the source. Cut-off read from the data, not from the text of the source, unless noted: active = nuclear beta-catenin stimulation mostly above about 4.2% (no sharp cut-off); inactive = mostly below about 10%.

As to `CCCCCC[C@@H](CCC)C(=O)O`, the nuclear beta-catenin stimulation in test [1] (at 10 µM) was -0.3% (inactive); in test [1] (stimulation, at 2 µM), -0.9%. Also, the insulin secretion stimulation in test [2] is 0.3% (inactive). The viability decrease in test [3] was 1.2% (inactive). Besides, the tube area decrease in test [4] was -29.5% (inactive). For the same molecule, in test [5], the GLP1 secretion stimulation was 3.5% (inactive). Also, the inhibition of viability in test [6] is 17.7% (inactive). In addition, the viability decrease (inhibition) is 14% (inactive) in test [7] and 16.9% (inactive) in test [8].
Regarding `CC1(C)CO[C@@H](CC(=O)O)CN1`, the nuclear beta-catenin stimulation in test [1] (at 10 µM) was -0.7% (inactive); in test [1] (stimulation, at 2 µM), 0.1%. Besides, in test [2], the insulin secretion stimulation was 0.5% (inactive). Besides, the viability decrease in test [3] is -0.8% (inactive). In test [4], the tube area decrease was -11.6% (inactive). In addition, the GLP1 secretion stimulation in test [5] was -0.1% (inactive). In addition, in test [6], the inhibition of viability was 7.17% (inactive). Further, the results for the viability decrease (inhibition) in test [7] and in test [8] were -7% (inactive) and -1% (inactive), respectively.
As to `Cc1c(C)c2c(c(C)c1OC(=O)CCC(=O)OCCO)CC[C@@](C)(CCC[C@H](C)CCC[C@H](C)CCCC(C)C)O2`, the nuclear beta-catenin stimulation in test [1] (at 10 µM) is 0% (inactive); in test [1] (stimulation, at 2 µM), -0.6%. The insulin secretion stimulation in test [2] is 0.25% (inactive). Besides, in test [3], the viability decrease is 116% (active). Besides, in test [4], the tube area decrease is 17.4% (inactive). Moreover, in test [5], the GLP1 secretion stimulation was 23% (active). Moreover, the inhibition of viability in test [6] is 122% (active). The results for the viability decrease (inhibition) in test [7] and in test [8] were 157% (active) and 101% (active), respectively.
`COC(=O)Nc1nc2ccc(C(=O)C3CC3)cc2[nH]1`: the nuclear beta-catenin stimulation was 41.8% (active) in test [1] (at 10 µM) and 54.5% in test [1] (stimulation, at 2 µM). In test [2], the insulin secretion stimulation was 1.9% (inactive). Besides, the viability decrease in test [3] was 93.1% (active). In test [4], the tube area decrease is 103% (active). Also, the GLP1 secretion stimulation in test [5] is -0.3% (inactive). The inhibition of viability in test [6] was 87.9% (active). Moreover, the viability decrease (inhibition) in test [7] was 32.9% (inactive); in test [8], 51.6% (active).
For the molecule `Cc1c(I)c(=O)n(-c2ccccc2)n1C`, the nuclear beta-catenin stimulation in test [1] (at 10 µM) was -0.6% (inactive); in test [1] (stimulation, at 2 µM), 0.4%. Also, the insulin secretion stimulation in test [2] was 0.4% (inactive). Further, the viability decrease in test [3] was -4.55% (inactive). In test [4], the tube area decrease was 1.2% (inactive). Further, the GLP1 secretion stimulation in test [5] is 0.6% (inactive). Also, in test [6], the inhibition of viability was -8.9% (inactive). Moreover, the viability decrease (inhibition) in test [7] was 26.3% (inactive); in test [8], 33.4% (inactive).
Consider `CCCCCCCCC=CCCCCCCCC(=O)NCCOC(=O)CC(C(=O)O)S(=O)(=O)O` (stereo unspecified), for which the nuclear beta-catenin stimulation is 0.3% (inactive) in test [1] (at 10 µM) and -0.7% in test [1] (stimulation, at 2 µM). In test [2], the insulin secretion stimulation is 0.8% (inactive). The viability decrease in test [3] was 36.1% (active). For the same molecule, the tube area decrease in test [4] was 22.7% (inactive). For the same molecule, the GLP1 secretion stimulation in test [5] was -1% (inactive). In addition, the inhibition of viability in test [6] was 17.1% (inactive). Also, the viability decrease (inhibition) in test [7] was 63.4% (active); in test [8], 81.6% (active).
As to `CS(=O)(=O)c1ccc(-c2cn3ccccc3n2)cc1`, the nuclear beta-catenin stimulation in test [1] (at 10 µM) is -2% (inactive); in test [1] (stimulation, at 2 µM), -0.4%. For the same molecule, the insulin secretion stimulation in test [2] is 0.9% (inactive). Further, the viability decrease in test [3] was 18.1% (inactive). Further, in test [4], the tube area decrease is -6.3% (inactive). The GLP1 secretion stimulation in test [5] was -2.6% (inactive). Also, the inhibition of viability in test [6] is 14.5% (inactive). Also, the viability decrease (inhibition) in test [7] is 22.6% (inactive); in test [8] it was 13.5% (inactive).
Turning to `COc1ccc(S(=O)(=O)Nc2nnc(CC(C)C)s2)cc1`, the nuclear beta-catenin stimulation in test [1] (at 10 µM) was -0.3% (inactive); in test [1] (stimulation, at 2 µM), -0.5%. Besides, the insulin secretion stimulation in test [2] is 5.1% (inactive). The viability decrease in test [3] was -9.2% (inactive). Also, the tube area decrease in test [4] is -5.8% (inactive). Also, in test [5], the GLP1 secretion stimulation was -1.9% (inactive). Besides, the inhibition of viability in test [6] was -18.3% (inactive). Moreover, the figures for the viability decrease (inhibition) in test [7] and in test [8] were 13.7% (inactive) and -19.8% (inactive), respectively.
For `COC(=O)/C=C(/C)N`, the nuclear beta-catenin stimulation in test [1] (at 10 µM) was 0.7% (inactive); in test [1] (stimulation, at 2 µM) it was 2.2%. In addition, in test [2], the insulin secretion stimulation was -0.8% (inactive). Besides, in test [3], the viability decrease was 17.3% (inactive). Moreover, in test [4], the tube area decrease is -6% (inactive). For the same molecule, the GLP1 secretion stimulation in test [5] was 2.3% (inactive). For the same molecule, the inhibition of viability in test [6] is -17.5% (inactive). Further, the viability decrease (inhibition) in test [7] is 2.9% (inactive); in test [8], -8.3% (inactive).
In the case of `O=C(c1cc(O)c(O)c(O)c1)c1ccc(O)c(O)c1O`, the nuclear beta-catenin stimulation is 1% (inactive) in test [1] (at 10 µM) and 17.1% in test [1] (stimulation, at 2 µM). Besides, the insulin secretion stimulation in test [2] was 6.1% (inactive). The viability decrease in test [3] is 98.2% (active). Further, the tube area decrease in test [4] is 8.9% (inactive). In test [5], the GLP1 secretion stimulation is 4.8% (inactive). In test [6], the inhibition of viability was 69.7% (active). For the same molecule, the viability decrease (inhibition) in test [7] was 103% (active); in test [8], 58.6% (active).
Turning to `CN(C)CCCOC1(Cc2ccccc2)CCCCCC1`, the nuclear beta-catenin stimulation was 6% (inactive) in test [1] (at 10 µM) and 5.8% in test [1] (stimulation, at 2 µM). In addition, in test [2], the insulin secretion stimulation is 4.2% (inactive). Moreover, the viability decrease in test [3] is -55.2% (inactive). Moreover, the tube area decrease in test [4] is 17.7% (inactive). Besides, the GLP1 secretion stimulation in test [5] is 6.8% (inactive). In test [6], the inhibition of viability was 7.6% (inactive). The results for the viability decrease (inhibition) in test [7] and in test [8] were 33.2% (inactive) and -33.1% (inactive), respectively.
`CC(=O)N1C[C@H](O)C[C@H]1C(=O)O`: the nuclear beta-catenin stimulation in test [1] (at 10 µM) was 0.5% (inactive); in test [1] (stimulation, at 2 µM) it was -0.3%. In addition, in test [2], the insulin secretion stimulation is -0.3% (inactive). The viability decrease in test [3] was -2.7% (inactive). In addition, the tube area decrease in test [4] was -1.7% (inactive). In addition, the GLP1 secretion stimulation in test [5] was -0.9% (inactive). For the same molecule, in test [6], the inhibition of viability is 7.13% (inactive). Moreover, the viability decrease (inhibition) in test [7] was 8.1% (inactive); in test [8], 4% (inactive).
Consider `O=C1Nc2ccccc2C1(c1ccc(O)cc1)c1ccc(O)cc1`, for which the nuclear beta-catenin stimulation is -0.4% (inactive) in test [1] (at 10 µM) and -1.6% in test [1] (stimulation, at 2 µM). In addition, in test [2], the insulin secretion stimulation is 0.6% (inactive). For the same molecule, the viability decrease in test [3] was 54.5% (active). In test [4], the tube area decrease is 16.2% (inactive). Besides, the GLP1 secretion stimulation in test [5] is 5.4% (inactive). The inhibition of viability in test [6] was 71.7% (active). Moreover, the viability decrease (inhibition) was 38.2% (inactive) in test [7] and 56.5% (active) in test [8].
Take `COC1=C(OC)C(=O)C(CC=C(C)CCC=C(C)CCC=C(C)CCC=C(C)CCC=C(C)CCC=C(C)CCC=C(C)CCC=C(C)CCC=C(C)CCC=C(C)C)=C(C)C1=O`: the nuclear beta-catenin stimulation was 0.8% (inactive) in test [1] (at 10 µM) and 1.2% in test [1] (stimulation, at 2 µM). Moreover, the insulin secretion stimulation in test [2] was 3.9% (inactive). Further, the viability decrease in test [3] is 13.5% (inactive). For the same molecule, the tube area decrease in test [4] is -5.2% (inactive). In test [5], the GLP1 secretion stimulation was 1.9% (inactive). Moreover, the inhibition of viability in test [6] is 4.6% (inactive). In addition, the figures for the viability decrease (inhibition) in test [7] and in test [8] were -7.3% (inactive) and 1.9% (inactive), respectively.

For the origin of these results see PubChem BioAssay.
